Tests used:
Assay in all cases: PBM binding z-score (relative to random genomic background probes); higher = stronger binding; sequences stand for … in GC…GCGATTGACAGCGTAGAATGAAGG
[1] = test system: FXR:RXRa (NR concentration 270 nM, RXRa partner concentration 90 nM)
Procedure, shortened: (§1)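 Each nuclear receptor dimer, without ligand, was incubated for 1 h on custom Agilent 4×180K protein-binding microarrays. Binding was detected with antibodies against each partner (one per run), and scanned fluorescence was regression-normalized. The binding z-scores are referenced to random human genomic background probes.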

[2] = test system: LXRa homodimer (NR concentration 270 nM)
Procedure, shortened: as §1

[3] = test system: LXRb homodimer (NR concentration 270 nM)
Procedure, shortened: as §1

[4] = test system: PPARg:RXRa (NR concentration 180 nM, RXRa partner concentration 90 nM)
Procedure, shortened: as §1

[5] = test system: PPARg:RXRa 270nM:90nM, anti-RXR (NR concentration 270 nM, RXRa partner concentration 90 nM)
Procedure, shortened: as §1

[6] = test system: PPARg:RXRa 30nM:10nM, anti-RXR (NR concentration 30 nM, RXRa partner concentration 10 nM)
Procedure, shortened: as §1

[7] = test system: PPARg:RXRa 90nM:30nM, anti-RXR (NR concentration 90 nM, RXRa partner concentration 30 nM)
Procedure, shortened: as §1

[8] = test system: PPARg:RXRa DBDmut IVT, anti-RXR (DBD mutation: RXRa K156A/R161A, NR concentration 270 nM, RXRa partner concentration 90 nM)
Procedure, shortened: as §1

[9] = test system: PPARg:RXRa IVT, anti-PPARg (NR concentration 270 nM, RXRa partner concentration 90 nM)
Procedure, shortened: as §1

[10] = test system: PPARg DBDmut:RXRa IVT, anti-PPARg (DBD mutation: PPARg1 K132A/R137A, NR concentration 270 nM, RXRa partner concentration 90 nM)
Procedure, shortened: as §1

[11] = test system: PPARg DBDmut IVT, anti-PPARg (DBD mutation: PPARg1 K132A/R137A, NR concentration 270 nM)
Procedure, shortened: as §1

[12] = test system: PPARg homodimer (NR concentration 180 nM)
Procedure, shortened: as §1

[13] = test system: PXR:RXRa (NR concentration 270 nM, RXRa partner concentration 90 nM)
Procedure, shortened: as §1

[14] = test system: PXR homodimer (NR concentration 270 nM)
Procedure, shortened: as §1

[15] = test system: RARa:RXR (NR concentration 270 nM, RXRa partner concentration 90 nM)
Procedure, shortened: as §1

[16] = test system: RARa homodimer (NR concentration 270 nM)
Procedure, shortened: as §1

[17] = test system: RARb:RXRa (NR concentration 270 nM, RXRa partner concentration 90 nM)
Procedure, shortened: as §1

[18] = test system: RARb homodimer (NR concentration 270 nM)
Procedure, shortened: as §1

[19] = test system: PPARa:RXRa (NR concentration 270 nM, RXRa partner concentration 90 nM)
Procedure, shortened: as §1

Sequence | PBM binding z-score [1] | PBM binding z-score [2] | PBM binding z-score [3] | PBM binding z-score [4] | PBM binding z-score [5] | PBM binding z-score [6] | PBM binding z-score [7] | PBM binding z-score [8] | PBM binding z-score [9] | PBM binding z-score [10] | PBM binding z-score [11] | PBM binding z-score [12] | PBM binding z-score [13] | PBM binding z-score [14] | PBM binding z-score [15] | PBM binding z-score [16] | PBM binding z-score [17] | PBM binding z-score [18] | PBM binding z-score [19]
ATATGTAGGTTACCTGGGGTCATTCAGACTAGGC | 4.89 | 10.8 | 2.55 | 7.13 | 6.14 | 3.84 | 5.9 | 7.37 | 7.26 | 2.71 | 1.81 | 2.87 | 6.79 | 4.76 | 5.89 | 0.968 | 3.18 | 4.13 | 
ACTTACGGCTCAACGAGGTTATAGCACGCGTATA | 0.333 | 0.28 | 0.162 | 0.821 | -0.0206 | -0.186 | -0.0465 | -0.0346 | 0.0544 | 0.327 | 0.825 | 0.463 | 0.645 | 0.358 | 0.812 | -0.139 | 0.165 | 0.526 | 
CCTACTGGGCCGTTCAGAGGTCATTGATCATATG | 2.45 | 5.59 | 0.189 | 1.33 | 2.48 | 0.658 | 1.67 | 1.34 | 2.34 | -0.522 | -0.314 | 1.94 | 4.75 | 2.25 | 4.52 | 0.491 | 2.7 | 3.78 | 
CGTCAAAGTTCAACTGAGGTAACGTAAAGCACGC | 7.32 | 5.02 | 2 | 5.04 | 5.58 | 2.33 | 4.11 | 0.26 | 2.31 | 0.285 | 0.242 | 3.03 | 5.86 | 4.5 | 4.36 | 1.6 | 5.41 | 4.06 | 
GCTTACGGGTCCAAGGTTATAGCATGAATAGAAT | 0.369 | -0.143 | -0.0563 | 1.97 | 2.86 | 1.43 | 2.47 | 0.18 | 0.338 | 0.865 | -0.558 | 0.0227 | 0.869 | 0.331 | 1.06 | 0.0844 | 0.932 | 0.871 | 
AGTCAAAGTTCATCTAGGTCACGTAAGATATGCT | 7.54 | 7.38 | 2.1 | 7.93 | 7.25 | 4.56 | 6.61 | 3.49 | 6.09 | 1.86 | 2.18 | 4.77 |  | 13.9 | 6.05 | 2.4 |  | 5.12 | 5.68
ATATGTAGGTTAGCTGAGGTCATTCAGACTAGGC | 5.29 | 6.24 | 1.12 | 5.21 | 4.91 | 2.35 | 4.11 | 6.93 | 6.48 | 2.26 | 1.4 | 3.04 | 6.68 | 6.09 | 4.95 | 1.7 | 3.34 | 4.04 | 
CGTCCAAGGTCAGCGGGTCAGTGAAAGCGACGTG | 5.98 | 0.175 | -0.324 | 4.41 | 4.84 | 1.19 | 2.81 | 3.12 | 3.48 | -0.302 | -0.244 | 3.27 | 3.9 | 1.09 | 5.13 | 1.34 | 5.2 | 4.69 | 
CGTCCAAAGTCAAAGGTCAGTGAAGAGATGACGG | 3.96 | 1.31 | 0.637 | 5.73 | 5.88 | 3.89 | 5.37 | 0.242 | 2.41 | 0.349 | 0.905 | 3.27 | 3.97 | 0.811 | 5.61 | 1.11 | 4.53 | 4.29 | 
CCTTACGGGTCACTCCAGGTCATAGCATCGGAGT | 5.36 | 7.03 | 0.548 | 4.38 | 4.54 | 1.86 | 3.2 | 2.73 | 4.39 | -0.278 | -0.144 | 2.14 | 6.17 | 1.15 | 4.49 | 0.835 | 4.25 | 4.42 | 
CAAACTAGGTCACAGTGGTCAAAGTCCGTGCGTA | 4.01 | 0.593 | -0.0137 | 8.83 | 6.97 | 5.52 | 7.04 | 8.5 | 9.05 | 2.06 | 1.68 | 2.21 | 2.03 | -0.0834 | 2.51 | 0.000573 | 4.08 | 3.62 | 
CAAACTAGGTCACTAAAGGTCAAAGTCGAATGAC | 7.13 | 10.4 | 4.07 | 10.1 | 8.33 | 6.31 | 8.16 | 8.1 | 8.98 | 4.79 | 2.9 | 5.36 | 6.84 | 2.87 | 7.45 | 3.41 | 5.53 | 5.66 | 
ATATGTAGGTTAGCTGGGGTCCTTCAGACTAGGC | 0.425 | -0.109 | 0.384 | 2.96 | 2.75 | 0.715 | 1.78 | 6.27 | 5.77 | 1.74 | 2.65 | 1.13 | 1.33 | 0.206 | 2.3 | 0.538 | 0.851 | 0.736 | 
TATTCAGGGTCAAAGGCCAGAGTACGAATGTCGA | 7.57 | 5.36 | 5.04 | 8.53 | 7.7 | 6.15 | 7.42 | 2.47 | 5.28 | 4.08 | 6.08 | 3.43 | 4.67 | 0.543 | 6.17 | 1.17 | 4.83 | 3.61 | 
GCATATAGGTAATACAAGGTCAAAGTCCGATTGT | 3.47 | 9.94 | 1.42 | 2.69 | 3.32 | 1.39 | 2.9 | 4.1 | 4.1 | 0.883 | 0.92 | 1.97 | 4.93 | 2.12 | 4.47 | 1.17 | 2.92 | 3.79 | 
